Data: PubChem BioAssay (NCATS)
Results filed as inconclusive are left out. Active and inactive are the calls of the source. Unless noted, the call rests on the fitted dose curve; in most records, active means well fitted inhibition curve with a large enough effect; inconclusive means small, poorly fitted or top-dose-only effect; inactive means flat fitted curve, though single readings scatter.

How the values were obtained:
[1] = qHTS profiling for inhibitors of Plasmodium falciparum proliferation (AID 504749);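 on activity, negative = inhibition: 0% = DMSO vehicle and full inhibition = artemisinin control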; on all read-outs here: nearly all actives have a fitted effect of over 60% in size; settings: P. falciparum in erythrocytes, SYBR Green DNA, 72 h; for activity, negative = inhibition: at 28.7 µM (top of the series)
Method in brief: (§1)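 Fluorescence of SYBR Green-bound parasite DNA, read at 485/535 nm, served as the growth measure. Infected erythrocytes were cultured with compound 72 h; artemisinin (0.29 uM) and DMSO wells defined the normalization range.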

3D7 = assay: as above; settings: P. falciparum in erythrocytes, SYBR Green DNA, 72 h; series mostly up to 28.7 µM
Method in brief: as §1

7G8 = assay: as above; settings: P. falciparum in erythrocytes, SYBR Green DNA, 72 h; series mostly up to 28.7 µM
Method in brief: as §1

AA1029 = assay: as above; settings: P. falciparum in erythrocytes, SYBR Green DNA, 72 h; series mostly up to 28.7 µM
Method in brief: as §1

AS120 = assay: as above; settings: P. falciparum in erythrocytes, SYBR Green DNA, 72 h; series mostly up to 28.7 µM
Method in brief: as §1

ATS189 = assay: as above; settings: P. falciparum in erythrocytes, SYBR Green DNA, 72 h; series mostly up to 28.7 µM
Method in brief: as §1

ATS95 = assay: as above; settings: P. falciparum in erythrocytes, SYBR Green DNA, 72 h; series mostly up to 28.7 µM
Method in brief: as §1

C2A = assay: as above; settings: P. falciparum in erythrocytes, SYBR Green DNA, 72 h; series mostly up to 28.7 µM
Method in brief: as §1

CP185 = assay: as above; settings: P. falciparum in erythrocytes, SYBR Green DNA, 72 h; series mostly up to 28.7 µM
Method in brief: as §1

CP191 = assay: as above; settings: P. falciparum in erythrocytes, SYBR Green DNA, 72 h; series mostly up to 28.7 µM
Method in brief: as §1

CP192 = assay: as above; settings: P. falciparum in erythrocytes, SYBR Green DNA, 72 h; series mostly up to 28.7 µM
Method in brief: as §1

CP194 = assay: as above; settings: P. falciparum in erythrocytes, SYBR Green DNA, 72 h; series mostly up to 28.7 µM
Method in brief: as §1

CP201 = assay: as above; settings: P. falciparum in erythrocytes, SYBR Green DNA, 72 h; series mostly up to 28.7 µM
Method in brief: as §1

CP203 = assay: as above; settings: P. falciparum in erythrocytes, SYBR Green DNA, 72 h; series mostly up to 28.7 µM
Method in brief: as §1

CP211 = assay: as above; settings: P. falciparum in erythrocytes, SYBR Green DNA, 72 h; series mostly up to 28.7 µM
Method in brief: as §1

CP215 = assay: as above; settings: P. falciparum in erythrocytes, SYBR Green DNA, 72 h; series mostly up to 28.7 µM
Method in brief: as §1

CP217 = assay: as above; settings: P. falciparum in erythrocytes, SYBR Green DNA, 72 h; series mostly up to 28.7 µM
Method in brief: as §1

[2] = qHTS drug screen for cell cycle checkpoint inhibitors in PARPi-resistant BRCA-mutant ovarian cancer cell lines. (AID 1963452; calls by dose curve); settings: PEO1/OlaR viability, CellTiter-Glo luminescence, 96 h; for Z-AUC: stronger effect = lower value
Method in brief: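 PEO1, PEO4 and PEO1/OlaR ovarian cancer cells, 600 per well, exposed 96 h at 37C to a dilution series. Viability read by CellTiter-Glo luminescence, normalized to DMSO and empty wells; activity summarized as Z-AUC.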

[3] = measured here: PEO1 parental Z-AUC
Potency means the concentration at half of the fitted maximal effect.

## CCCCCCCCCCCC[n+]1ccc2ccccc2c1
[1]; parasite line A
  Potency: 794 nM (active)
[1]; parasite line B
  Potency: 501 nM (active)
3D7
  Potency: 1120 nM (active)
7G8
  Potency: 316 nM (active)
AA1029
  Potency: 1260 nM (active)
AS120
  Potency: 1410 nM (active)
ATS189
  Potency: 1000 nM (active)
ATS95
  Potency: 2000 nM (active)
C2A
  Potency: 708 nM (active)
CP185
  Potency: 562 nM (active)
CP191
  Potency: 562 nM (active)
CP192
  Potency: 601 nM (active)
CP194
  Potency: 1200 nM (active)
CP201
  Potency: 1690 nM (active)
CP203
  Potency: 849 nM (active)
CP211
  Potency: 675 nM (active)
CP215
  Potency: 1070 nM (active)
CP217
  Potency: 891 nM (active)

## C=Cc1cc(O)cc2nc(-c3ccc(O)c(F)c3)oc12
[2]
  Z-AUC: 0.0399 (inactive)
[2]; [3]
  Z-AUC: 0.836
[2]; measured here: PEO4 Z-AUC
  Z-AUC: 0.548

## COc1cc2c(Nc3ccc(Cl)c(Cl)c3F)ncnc2cc1OCC1C[C@@H]2CN(C)C[C@@H]2C1 (stereo partly drawn)
[2]
  Z-AUC: -0.294 (inactive)
[2]; [3]
  Z-AUC: -0.529
[2]; measured here: PEO4 Z-AUC
  Z-AUC: -0.609

## COC(F)(F)C(Cl)Cl
[1]; parasite line A
  activity, negative = inhibition: 16.9% (inactive)
[1]; parasite line B
  activity, negative = inhibition: -4.97% (inactive)
3D7
  Potency: inactive
7G8
  Potency: inactive
AA1029
  Potency: inactive
AS120
  Potency: inactive
ATS189
  Potency: inactive
ATS95
  Potency: inactive
C2A
  Potency: inactive
CP185
  Potency: inactive
CP191
  Potency: inactive
CP192
  Potency: inactive
CP194
  Potency: inactive
CP201
  Potency: inactive
CP203
  Potency: inactive
CP211
  Potency: inactive
CP215
  Potency: inactive
CP217
  Potency: inactive

## CN(NC(=O)CC(=O)NN(C)C(=S)c1ccccc1)C(=S)c1ccccc1
[2]
  Z-AUC: 1.67 (inactive)
[2]; [3]
  Z-AUC: 1.08
[2]; measured here: PEO4 Z-AUC
  Z-AUC: 1.36

## CCCC(=O)O[C@]1(C(=O)CCl)[C@H](C)C[C@@H]2[C@H]3CCC4=CC(=O)C=C[C@]4(C)[C@@]3(F)C(=O)C[C@@]21C
[1]; parasite line A
  Potency: 1410 nM (active)
[1]; parasite line B
  Potency: 2240 nM (active)
3D7
  Potency: 2510 nM (active)
7G8
  Potency: 2510 nM (active)
AA1029
  Potency: 2820 nM (active)
AS120
  Potency: 3160 nM (active)
ATS189
  Potency: 2820 nM (active)
ATS95
  Potency: 3550 nM (active)
C2A
  Potency: 3550 nM (active)
CP185
  Potency: 3160 nM (active)
CP191
  Potency: 891 nM (active)
CP192
  Potency: 4780 nM (active)
CP194
  Potency: 3010 nM (active)
CP201
  Potency: 3790 nM (active)
CP203
  Potency: 4780 nM (active)
CP211
  Potency: 1510 nM (active)
CP215
  Potency: 3790 nM (active)
CP217
  Potency: 3160 nM (active)

## C=C1CC[C@@H]2[C@](C)(CO)[C@H](O)CC[C@@]2(C)[C@@H]1C/C=C1/C(=O)OC[C@H]1O
[2]
  Z-AUC: 0.643 (inactive)
[2]; [3]
  Z-AUC: -0.159
[2]; measured here: PEO4 Z-AUC
  Z-AUC: 0.023

## CCCOc1ccn2c(C(C)=O)cc(-c3ccccc3S(C)(=O)=O)c2c1
[2]
  Z-AUC: 2.02 (inactive)
[2]; [3]
  Z-AUC: 1.76
[2]; measured here: PEO4 Z-AUC
  Z-AUC: 1.78

## O=C(O)c1cnn(-c2nc3cc(OC(F)(F)F)c(Cl)cc3[nH]2)c1
[2]
  Z-AUC: 0.292 (inactive)
[2]; [3]
  Z-AUC: -0.102
[2]; measured here: PEO4 Z-AUC
  Z-AUC: -0.0473

## CC(C)(O)CNc1nc(Nc2ccnc(C(F)(F)F)c2)nc(-c2cccc(C(F)(F)F)n2)n1
[2]
  Z-AUC: 0.352 (inactive)
[2]; [3]
  Z-AUC: 0.62
[2]; measured here: PEO4 Z-AUC
  Z-AUC: 0.79

## CCC(=O)NCCC1CCc2ccc3c(c21)CCO3 (stereo not drawn)
[1]; parasite line A
  activity, negative = inhibition: 6.95% (inactive)
[1]; parasite line B
  activity, negative = inhibition: 0.538% (inactive)
3D7
  Potency: inactive
7G8
  Potency: inactive
AA1029
  Potency: inactive
AS120
  Potency: inactive
ATS189
  Potency: inactive
ATS95
  Potency: inactive
C2A
  Potency: inactive
CP185
  Potency: inactive
CP191
  Potency: inactive
CP192
  Potency: inactive
CP194
  Potency: inactive
CP201
  Potency: inactive
CP203
  Potency: inactive
CP211
  Potency: inactive
CP215
  Potency: inactive
CP217
  Potency: inactive

## CCN(c1cc(C#CCN2CCOCC2)cc(C(=O)NCc2c(C)cc(C)[nH]c2=O)c1C)C1CCC(N(C)CCOC)CC1 (stereo not drawn)
[2]
  Z-AUC: 0.159 (inactive)
[2]; [3]
  Z-AUC: 1.88
[2]; measured here: PEO4 Z-AUC
  Z-AUC: 1.36

## CCOC(=O)[C@H]1O[C@@H]1C(=O)N[C@@H](CC(C)C)C(=O)NCCC(C)C
[2]
  Z-AUC: -0.23 (inactive)
[2]; [3]
  Z-AUC: 0.731
[2]; measured here: PEO4 Z-AUC
  Z-AUC: 0.891

## OC[C@H]1O[C@@H](Oc2cc(O)cc(/C=C/c3ccc(O)cc3)c2)[C@H](O)[C@@H](O)[C@@H]1O
[2]
  Z-AUC: 1.9 (inactive)
[2]; [3]
  Z-AUC: 1.63
[2]; measured here: PEO4 Z-AUC
  Z-AUC: 1.47

## O=C(C1CC1)N1CC[C@@H](Cc2n[nH]c(=O)n2-c2ccc(-c3ccc4occc4c3)cc2)C1
[2]
  Z-AUC: 1.31 (inactive)
[2]; [3]
  Z-AUC: 0.792
[2]; measured here: PEO4 Z-AUC
  Z-AUC: 0.425

## O=C(O)CCC(=O)C(=O)O
[1]; parasite line A
  activity, negative = inhibition: 2.78% (inactive)
[1]; parasite line B
  activity, negative = inhibition: 9.14% (inactive)
3D7
  Potency: inactive
7G8
  Potency: inactive
AA1029
  Potency: inactive
AS120
  Potency: inactive
ATS189
  Potency: inactive
ATS95
  Potency: inactive
C2A
  Potency: inactive
CP185
  Potency: inactive
CP191
  Potency: inactive
CP192
  Potency: inactive
CP194
  Potency: inactive
CP201
  Potency: inactive
CP203
  Potency: inactive
CP211
  Potency: inactive
CP215
  Potency: inactive
CP217
  Potency: inactive

## Cc1c(-c2ccnn2C)cc(C(=O)NCc2ccc(S(C)(=O)=O)cn2)c(=O)n1-c1cccc(C(F)(F)F)c1
[2]
  Z-AUC: -0.519 (inactive)
[2]; [3]
  Z-AUC: -0.353
[2]; measured here: PEO4 Z-AUC
  Z-AUC: -0.364

## CC(C)Nc1cc(-c2c[nH]c(C(=O)N[C@H](CO)c3cccc(Cl)c3)c2)c(Cl)cn1
[2]
  Potency: 8710 nM (active)
[2]; [3]
  Z-AUC: -1.89
[2]; measured here: PEO4 Z-AUC
  Z-AUC: -1.82

## CC(=O)c1cnc2ccc(-c3cc(Cl)c(O)c(Cl)c3)nc2c1NC1CCC(CN(C)C)CC1 (stereo not drawn)
[2]
  Potency: 252 nM (active)
[2]; [3]
  Z-AUC: -1.7
[2]; measured here: PEO4 Z-AUC
  Z-AUC: -1.3

## CCCC(=O)Nc1ncnc2c1ncn2C1OC2COP(=O)(O)OC2C1OC(=O)CCC (stereo not drawn)
[1]; parasite line A
  activity, negative = inhibition: 6.84% (inactive)
[1]; parasite line B
  activity, negative = inhibition: -4.45% (inactive)
3D7
  Potency: inactive
7G8
  Potency: inactive
AA1029
  Potency: inactive
AS120
  Potency: inactive
ATS189
  Potency: inactive
ATS95
  Potency: inactive
C2A
  Potency: inactive
CP185
  Potency: inactive
CP191
  Potency: inactive
CP192
  Potency: inactive
CP194
  Potency: inactive
CP201
  Potency: inactive
CP203
  Potency: inactive
CP211
  Potency: inactive
CP215
  Potency: inactive
CP217
  Potency: inactive

## C#CCOc1ccc2c(C)cc(=O)oc2c1
[1]; parasite line A
  activity, negative = inhibition: 3.33% (inactive)
[1]; parasite line B
  activity, negative = inhibition: 5.62% (inactive)
3D7
  Potency: inactive
7G8
  Potency: inactive
AA1029
  Potency: inactive
AS120
  Potency: inactive
ATS189
  Potency: inactive
ATS95
  Potency: inactive
C2A
  Potency: inactive
CP185
  Potency: inactive
CP191
  Potency: inactive
CP192
  Potency: inactive
CP194
  Potency: inactive
CP201
  Potency: inactive
CP203
  Potency: inactive
CP211
  Potency: inactive
CP215
  Potency: inactive
CP217
  Potency: inactive
